Source: PubChem (National Center for Advancing Translational Sciences (NCATS))
Only some compounds are listed: those with a hit (about 2.4% of all), similar ones and a draw of the others.
AmpC inh det: Promiscuous and Specific Inhibitors of AmpC Beta-Lactamase (assay with detergent); AID 584, 2007; Potency, µM (highest dose often 28.7 µM), without a hit: at the highest dose activity change, negative = inhibition; purified AmpC, nitrocefin hydrolysis with detergent; actives 0.09% (n = 71,000); P00811; active means well fitted curve in the direction sought with a large enough effect; inconclusive means small, poorly fitted or top-dose-only effect; further: on the % scale 0 is the no-effect control and ±100 the full control effect
Target sequence (P00811 whole entry, looked up): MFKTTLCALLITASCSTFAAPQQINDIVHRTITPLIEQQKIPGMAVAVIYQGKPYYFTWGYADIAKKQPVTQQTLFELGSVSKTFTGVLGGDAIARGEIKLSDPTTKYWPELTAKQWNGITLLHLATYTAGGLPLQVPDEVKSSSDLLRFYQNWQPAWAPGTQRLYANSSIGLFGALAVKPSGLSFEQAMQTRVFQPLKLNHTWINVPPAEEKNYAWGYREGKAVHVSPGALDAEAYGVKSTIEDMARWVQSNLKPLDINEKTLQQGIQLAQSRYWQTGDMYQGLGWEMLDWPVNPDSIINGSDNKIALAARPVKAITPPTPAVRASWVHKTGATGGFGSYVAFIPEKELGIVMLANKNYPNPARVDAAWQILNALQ
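E. coli AmpC (5.3 nM) in 20 mM phosphate pH 7.0 with 0.01% Triton X-100, preincubated 15 min RT with compound; nitrocefin (2 uL of 800 uM stock) hydrolysis followed by 480 nm absorbance every 20 s over 4 min.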
LT uptake inh: qHTS Assay for Anthrax Lethal Toxin Internalization; Cells, anthrax lethal toxin internalization, FRET ratio (460/530); Potency, µM (series often up to 40 µM), without a hit: at the top dose activity change, negative = inhibition, actives largely listed as inhibitors; actives 0.67% (n = 70,000); further: on the % scale 0 is the no-effect control and ±100 the full control effect; nearly all actives have a fitted effect of over 50% in size
AmpC nodet inh: Promiscuous and Specific Inhibitors of AmpC Beta-Lactamase (assay without detergent) | AID 585, 2007 | Potency, µM (series often up to 28.7 µM), inactives show at the highest dose activity change, negative = inhibition | actives 1.8% (n = 71,000) | P00811 | AmpC nitrocefin hydrolysis, absorbance 480 nm, no detergent; further: % of control where 0% means no effect
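AmpC in 20 mM phosphate buffer pH 7.0 was preincubated 15 min at room temperature with compounds. Nitrocefin (800 uM stock) was then added and hydrolysis followed at 480 nm every 20 s for 4 min.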
SmPrx2 inh: Schistosoma Mansoni Peroxiredoxins (Prx2) | Schistosoma mansoni peroxiredoxin 2 (Prx2) | S. mansoni Prx2 activity coupled to TGR/GSH (TGR is thioredoxin glutathione reductase), NADPH fluorescence loss, qHTS | Potency, µM | actives 0.07% (n = 65,000) | AID 448, 2006
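Prx2 activity was followed as the loss of NADPH fluorescence (ex 365/em 450 nm), read every 30 sec for 8 min after H2O2 start. The enzyme mix (50 nM Prx2, 25 nM TGR, GSH, NADPH; pH 7.4 phosphate buffer) was incubated with compound for 15 min at room temperature first.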
An asterisk follows results filed as active; ? = inconclusive; nt = not tested or not shown; ! = not active in a repeat; [ ] = remark or other dose. Unless noted, the call rests on the fitted dose curve. Potency means the concentration at half of the fitted maximal effect.

SMILES | AmpC inh det | LT uptake inh | AmpC nodet inh | SmPrx2 inh
Cc1oc(C(C)(C)C)cc1C(=O)Nc1ccc2c(c1)OCCO2 | -2.0% | ? | 15.9% | >57
COc1ccc(OCCSc2ncnc3nc[nH]c23)cc1 | 11.4% | -6.6% | 3.98µM*[single pt active] | >57
Cn1cccc1Cc1nnc(SCC(N)=O)n1-c1ccc(F)cc1 | 10.3% | 7.7% | 3.98µM*[single pt active] | >57
COCCn1c(=O)c(CCc2ccccc2)nc2cnc(N3CCOCC3)nc21 | 0.3% | ? | 47.4% | >57
Cc1ccc(C2CC(=O)N3CN(c4ccc(Br)cc4)CSC3=C2C#N)o1 (configuration not stated) | -5.8% | ? | 12.6µM*[single pt active] | >57
CS(=O)(=O)N1CCc2cc(-c3csc(NC(=O)Cc4cccs4)n3)ccc21 | 1.1% | 12.6µM* | ? | >57
Cc1nnc(S(=O)(=O)c2ccc(N=Nc3c(N)nc(N)nc3N)cc2)s1 | -3.2%[5.75 µM] | ? | -5.4%[5.75 µM] | >57
O=C(Cn1c(=O)oc2cc(S(=O)(=O)N3CCCC3)ccc21)NC1CCCc2ccccc21 (configuration not stated) | 12.1% | ? | 2µM* | >57
CCc1nccn1S(=O)(=O)c1ccc(C)c(C)c1 | 1.3% | -16.2% | -4.9% | >57
O=C(NCc1ccc2c(c1)OCO2)c1cccc2c1C(=O)N(C1CCCCC1)C2 | 14.4% | 2.1% | 2.51µM*[single pt active] | >57
O=C1CCc2cc(S(=O)(=O)NC(C(=O)NCc3cccnc3)c3ccccc3)ccc2N1 (configuration not stated) | 11.8% | 1.1% | 3.98µM*[single pt active] | >57
CCOc1ccccc1-n1nnnc1SCC(=O)Nc1cc2oc3ccccc3c2cc1OC | -3.2% | ? | 6.31µM* | >57
CC(C)[C@H](NC(=O)OC(C)(C)C)c1nnc(S(=O)(=O)Cc2c(F)cccc2Cl)o1 | 0.794µM* | nt | 1.26µM* | >57
COc1cc(NCC[C@@H]2CCCCN2)c2ncccc2c1 | -3.1%[5.75 µM] | 0.8%[8 µM] | 0.0%[5.75 µM] | >57
O=C(C1CCCN(S(=O)(=O)c2cccnc2)C1)N1CCN(c2ccccn2)CC1 (configuration not stated) | 11.8% | ? | 3.98µM*[single pt active] | >57
CC1(C)S[C@@H]2[C@H](NC(=O)[C@@H](NC(=O)N3CCNC3=O)c3ccccc3)C(=O)N2[C@H]1C(=O)O | 7.94µM* | -1.3%[3.58 µM] | 5.01µM* | >57
CC(C)(C)OC(=O)N[C@@H](Cc1ccccc1)c1nnc(S(=O)(=O)Cc2ccccc2)o1 | 12.6µM* | 7.94µM* | 3.16µM* | nt
O=C(Cn1c(-c2ccccc2)noc1=O)Nc1ccc(S(=O)(=O)N2CCOCC2)cc1 | -8.4% | -5.4% | 19.0% | >57
N#CCCn1c(=O)c(-c2cccs2)nc2cnc(N3CCOCC3)nc21 | 2.2% | ? | -0.9% | >57
O=C(COC(=O)c1ccc(Br)o1)Nc1nc2ccccc2s1 | 1.0% | 0.4% | 5.01µM* | nt
Cc1ccccc1NS(=O)(=O)c1ccc(C2CNC(=O)C2)cc1 (configuration not stated) | 17.7% | 9.4% | 0.2% | >57
CC(C)(C)NC(=O)c1cccc(NC(=O)c2ccc(NC(=O)c3ccco3)cc2)c1 | -2.0% | ? | 4.3% | >57
O=C(CCCC1=NS(=O)(=O)c2ccccc2N1)N1CCN(c2ccc(Cl)cc2)CC1 | 25.5% | ? | 3.98µM*[single pt active] | >57
Cc1c(C(=O)OCc2ccccc2)[nH]c2c1C(=O)CC(c1ccco1)C2 (configuration not stated) | 0.8% | ? | 12.6µM*[single pt active] | >57
CC(Sc1nc(-c2ccccc2)cc(C(F)(F)F)n1)C(=O)N1CCCC1 (configuration not stated) | 14.2% | -1.9% | 3.98µM*[single pt active] | >57
COc1cccc(NC(=O)n2nc(N)cc2-c2ccc(Cl)cc2)c1 | 9.7% | ? | 3.98µM*[single pt active] | >57
COc1cccc(Cn2nnc(C(=O)NCc3ccccc3Cl)c2N)c1 | 10.8% | ? | 3.98µM*[single pt active] | nt
COc1ccccc1CNc1ncnc2ccc(-c3cccc(C#N)c3)cc12 | 8.1% | ? | 21.4% | >57
O=C1C2=CC[C@H]3C(=O)N(C[C@@H]4CCCO4)C(=O)[C@@H]3[C@@H]2[C@H](O)[C@@H]2O[C@H]12 | nt | -7.5%[8 µM] | nt | nt
CCCCCCCCCCCCCCC[C@@H](O)[C@@H](N)CO | -1.6% | ? | 23.4% | >57
